Source: paper PMC5540273 (PLoS ONE, 2017)

Legend:
Conditions in all cases: concentration: 1 μM, replicates: in singlicate; n = 1
[1] = system: CAMK2D
[2] = system: CAMK2G
[3] = system: CAMK4
[4] = system: CAMKK1
[5] = system: CAMKK2
[6] = system: CASK
[7] = system: T1, CDC2L1
T1 construct: gene CDK11B

[8] = system: CDC2L2
[9] = system: T2, CDC2L5
T2 construct: gene CDK13

[10] = system: T3, CDK11
T3 construct: gene CDK19

[11] = system: CDK2
[12] = system: CDK3
[13] = system: CDK4-cyclinD1
[14] = system: CDK4-cyclinD3
[15] = system: CDK4
[16] = system: CDK5
[17] = system: CDK7
[18] = system: CDK8
[19] = system: CDK9
[20] = system: CDKL1
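Further: KINOMEscan kinase panel screen.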

SMILES	%Inh [1] [%]	%Inh [2] [%]	%Inh [3] [%]	%Inh [4] [%]	%Inh [5] [%]	%Inh [6] [%]	%Inh [7] [%]	%Inh [8] [%]	%Inh [9] [%]	%Inh [10] [%]	%Inh [11] [%]	%Inh [12] [%]	%Inh [13] [%]	%Inh [14] [%]	%Inh [15] [%]	%Inh [16] [%]	%Inh [17] [%]	%Inh [18] [%]	%Inh [19] [%]	%Inh [20] [%]
Nc1nc(-c2ccc3c(N)n[nH]c3c2)cc(N2CCCCC2)n1 [GSK2228768]	0	25	0	0	6	15	0	0	0	0	6	17	0	0	0	0	0	0	0	20
Cc1ccc(NC(=O)c2cccc(C#N)c2)cc1-c1ccc(C(=O)Nc2ccncc2)cc1 [GSK1398463]	49	26	0	15	2	7	0	14	0	5	0	7	0	9	0	0	0	0	0	15
COc1cc2ncnc(Nc3ccc(OCc4ccccc4Br)c(Cl)c3)c2cc1OC.Cl [GI261590]	0	14	0	0	0	0	2	18	0	21	0	8	13	6	8	18	0	0	9	20
COc1ccc(-c2oc3ncnc(N)c3c2-c2ccc(OC)cc2)cc1 [SB-589132]	3	2	13	0	0	0	0	0	0	11	0	6	27	12	59	0	0	62	0	5
Cl.Fc1ccccc1COc1ccc(Nc2ncnc3ccc(-c4nnc(C(F)(F)F)o4)cc23)cc1Cl [GW424170]	0	14	0	1	10	0	0	15	0	2	0	0	0	0	26	0	0	29	0	3
c1ccc(-c2ccc3c(-c4ccnc(Nc5ccc6c(c5)OCCO6)n4)cnn3n2)cc1 [GW818941]	0	10	0	0	0	0	0	3	0	9	0	3	0	0	34	0	0	11	0	0
Fc1cccc(COc2ccc(Nc3ncnc4nn5ccccc5c34)cc2Cl)c1 [GW689066]	0	10	0	5	0	0	0	0	0	2	0	0	13	0	33	0	0	37	0	0
O=C(Nc1ccccc1)Nc1ccc(Oc2ccc3nccn3n2)cc1	0	14	29	0	14	7	0	8	0	0	0	1	0	0	0	0	0	23	0	36
CNc1nccc(-c2c(-c3ccc(F)cc3)ncn2CCCN2CCOCC2)n1 [SB-222516]	11	16	27	8	14	1	0	0	22	13	0	0	17	16	0	0	7	38	0	24
CCc1nc(-c2cccc(C)c2)c(-c2ccnc(NC(=O)c3ccccc3)c2)s1	0	10	0	4	7	0	11	2	12	5	0	0	15	6	13	21	24	1	0	0
CSc1nn2c(=O)cc(N3CCOCC3)nc2n1Cc1cccc(Cl)c1Cl [GSK2347225]	21	25	0	13	23	2	0	9	0	8	0	6	0	0	16	9	0	0	4	0
Clc1cccc(-c2nc(Nc3ccncc3)c3ccccc3n2)c1 [GW873004]	0	0	27	11	0	0	0	7	15	2	0	0	21	0	0	0	10	50	0	30
O=C(c1ccc(-c2cc(-c3c[nH]nc3-c3ccccn3)ccn2)cc1)N1CCCC1 [GW792479]	3	56	0	23	46	21	0	7	15	5	19	72	22	0	0	38	0	63	2	57
CS(=O)(=O)CCNCc1nc(-c2ccc3ncnc(Nc4ccc(OCc5cccc(F)c5)c(Cl)c4)c3c2)cs1.Cl [GW583340]	23	22	0	0	28	0	11	25	0	12	0	0	0	0	34	0	0	3	10	0
Fc1ccc(Nc2nccc(-c3c(-c4ccc(Cl)cc4)nn4ncccc34)n2)cc1F [GW829058]	0	2	0	2	5	26	6	11	30	18	13	18	62	12	19	34	42	0	12	17
CCn1c(-c2ccncc2)nc2cnccc21 [SB-735216]	0	0	0	0	4	5	9	0	28	18	5	1	0	0	45	0	6	0	0	12
O=C(NCCCN1CCCC1=O)c1cnc(NCc2cc(Cl)ccc2Cl)nc1NC1CCNCC1	0	0	0	4	1	78	0	0	0	4	0	2	0	0	0	11	33	0	0	3
Nc1nccc2scc(-c3ccc4c(c3)CCN4C(=O)Cc3cc(F)ccc3F)c12 [GSK2587663]	9	23	0	5	9	22	0	6	0	61	0	18	0	0	0	0	0	61	0	23
CCCc1ccc(S(=O)(=O)NC2CCN(c3ccnc(Nc4ccc(OC)cc4)n3)C2)cc1 (centres unmarked) [GSK1379737]	4	4	0	0	0	22	0	0	0	17	0	16	25	0	37	0	0	50	0	6
